Several values for one entry are separate records, joined by “and”; a condition that tells them apart may be missing. Identical values can stand only once. The whole screen tested about 5,500 compounds, of which about 2,000 (36%) were called active. Another 18% or so got no clear call; they are omitted. Rule as the data show it: active = normalized growth mostly below about 0.91 (no sharp cut-off); inconclusive = no clear call, values can overlap the other calls; inactive = mostly above about 0.92. Some of the results follow.
Test: chemical genetic growth profiling, strain panel (AID 1159580);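 also: tested at 20 µM; growth read once vehicle control cultures reached saturation at 30 °C; 1 = growth at the plate median or of vehicle wells; lower values mean less growth of the strain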
Details: S. cerevisiae deletion strains, growth OD

Measured: normalized growth

CC(=O)O[C@@H]1CC2C(C)(C)C(=O)C=C[C@]2(C)C2CC[C@@]3(C)[C@H](c4ccoc4)OC(=O)[C@H]4O[C@]43[C@@]21C (stereo partly drawn)
inactive: locus YAL021C, strain ccr4, hits give low values 1.03 | locus YAL026C, strain drs2, hits give low values 0.99 | locus YAL030W, strain snc1, hits give low values 0.997 | locus YBL061C, strain skt5, hits give low values 1.01 | locus YBR009C, strain hhf1, hits give low values 0.981 | locus YBR021W, strain FUR4, hits give low values 0.983 | locus YBR023C, strain chs3, hits give low values 1.01 | locus YBR171W, strain sec66, hits give low values 0.982 | locus YBR229C, strain ROT2, hits give low values 0.997 | locus YBR231C, strain swc5, hits give low values 1 | locus YBR279W, strain paf1, hits give low values 1.01 | locus YCL011C, strain gbp2, hits give low values 0.994 | locus YCL016C, strain dcc1, hits give low values 1.02 | locus YCL029C, strain bik1, hits give low values 0.999 | locus YCL061C, strain MRC1, hits give low values 0.972 | locus YCL069W, strain vba3, hits give low values 0.968 | locus YCR088W, strain abp1, hits give low values 0.98 | locus YDL005C, strain med2, hits give low values 0.981 | locus YDL035C, strain GPR1, hits give low values 1 | locus YDL040C, strain nat1, hits give low values 0.998 | locus YDL074C, strain BRE1, hits give low values 0.988 | locus YDL101C, strain DUN1, hits give low values 1.01 | locus YDL134C, strain PPH21, hits give low values 0.997 | locus YDL185W, strain tfp1, hits give low values 1.01 | locus YDL192W, strain arf1, hits give low values 0.991 | locus YDR001C, strain nth1, hits give low values 0.972 | locus YDR069C, strain doa4, hits give low values 1 | locus YDR101C, strain arx1, hits give low values 0.984 | locus YDR137W, strain rgp1, hits give low values 0.95 | locus YDR159W, strain sac3, hits give low values 0.949 | locus YDR162C, strain NBP2, hits give low values 0.996 | locus YDR195W, strain ref2 1.02 | locus YDR297W, strain sur2, hits give low values 1.01 | locus YDR318W, strain mcm21, hits give low values 0.994 | locus YDR334W, strain swr1, hits give low values 1.02 | locus YDR335W, strain msn5, hits give low values 1.02 | locus YDR388W, hits give low values 0.994 | locus YDR392W, strain spt3, hits give low values 0.831 | locus YDR502C, strain sam2, hits give low values 0.981 | locus YEL003W, strain gim4, hits give low values 0.95 | locus YEL037C, strain rad23, hits give low values 0.973 | locus YEL061C, strain CIN8 (second series), hits give low values 0.973 | locus YEL061C, strain CIN8, hits give low values 0.996 | locus YER015W, strain faa2, hits give low values 1.01 | locus YER016W, strain bim1, hits give low values 1 | locus YER110C, hits give low values 0.997 | locus YER111C, strain swi4, hits give low values 0.985 | locus YER155C, strain BEM2 (second series), hits give low values 1 | locus YER155C, strain BEM2, hits give low values 1 | locus YER167W, strain BCK2, hits give low values 1.01 | locus YFR010W, strain ubp6, hits give low values 0.966 | locus YGL078C, strain dbp3, hits give low values 0.994 | locus YGL086W, strain mad1, hits give low values 1.01 | locus YGL167C, strain pmr1, hits give low values 1 | locus YGL173C, strain kem1, hits give low values 0.976 | locus YGL227W, strain vid30, hits give low values 0.961 | locus YGL240W, strain doc1, hits give low values 1.01 | locus YGL248W, strain PDE1, hits give low values 1 | locus YGL253W, strain hxk2, hits give low values 1.02 | locus YGR078C, strain PAC10, hits give low values 1.01 | locus YGR135W, strain pre9, hits give low values 0.998 | locus YGR252W, strain gcn5, hits give low values 0.993 | locus YHR013C, strain ard1, hits give low values 0.987 | locus YHR027C, strain rpn1, hits give low values 1.01 | locus YHR030C, strain SLT2, hits give low values 1.01 | locus YHR079C, strain IRE1 (second series), hits give low values 0.988 | locus YHR079C, strain IRE1, hits give low values 0.994 | locus YHR094C, strain hxt1, hits give low values 0.993 | locus YHR129C, strain ARP1, hits give low values 1 | locus YHR142W, strain chs7, hits give low values 0.987 | locus YHR200W, strain rpn10, hits give low values 0.997 | locus YIL066C, strain RNR3, hits give low values 1 | locus YIL073C, strain SPO22, hits give low values 0.969 | locus YIL125W, strain kgd1, hits give low values 0.994 | locus YIR030C, strain dcg1, hits give low values 0.989 | locus YJL092W, strain hpr5, hits give low values 0.992 | locus YJL095W, strain BCK1 (second series), hits give low values 1.02 | locus YJL095W, strain BCK1, hits give low values 0.983 and 0.999 | locus YJL115W, strain asf1, hits give low values 0.987 | locus YJL129C, strain trk1, hits give low values 0.928 | locus YJL134W, strain LCB3, hits give low values 1.01 | locus YJL154C, strain vps35, hits give low values 0.971 | locus YJL164C, strain tpk1, hits give low values 0.995 | locus YJL166W, strain qcr8, hits give low values 1 | locus YJL168C, strain set2, hits give low values 0.987 | locus YJL187C, strain SWE1 (second series), hits give low values 1.01 | locus YJL187C, strain SWE1, hits give low values 1.01 | locus YJR043C, strain POL32, hits give low values 1.01
